Experimental data taken from PubChem BioAssay.
“And” between values parts separate entries of the source, which are not always exact repeats. Equal entries are not always repeated. The source made the active and inactive calls.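 Rule for the calls, unless noted: active = thallium flux through the channel raised or lowered by more than 3 SD from vehicle-only wells, actives on both sides; inactive = the rest.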

What was measured:
[1] = system: F380Y; test: BK channel mutant inhibitors and activators – cell-based, U2OS BacMam, thallium flux, beta subunits, selectivity assay, profiling panel (AID 1259406); details: U2OS BacMam BK variants, at 30 µM;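 note: initial slope of Thallos dye fluorescence rise after thallium is added; log ratio against the mean of 0.3% DMSO vehicle wells on the same plate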
[2] = system: F380Y/beta1; test: as above; details: U2OS BacMam BK variants, at 30 µM
[3] = system: F380Y/beta2Delta; test: as above; details: U2OS BacMam BK variants, at 30 µM
[4] = system: F380Y/beta4; test: as above; details: U2OS BacMam BK variants, at 30 µM
[5] = target: Calcium-activated potassium channel subunit alpha-1 (Homo sapiens) + Leucine-rich repeat-containing protein 26 (Homo sapiens) (UniProt Q12791+Q2I0M4); test: as above; details: U2OS BacMam BK variants, F380Y/Slo1WT/gamma1, at 30 µM
[6] = system: R275C; test: as above; details: U2OS BacMam BK variants, at 30 µM
[7] = system: R275C/beta1; test: as above; details: U2OS BacMam BK variants, at 30 µM
[8] = system: R275C/beta2Delta; test: as above; details: U2OS BacMam BK variants, at 30 µM
[9] = system: R275C/beta4; test: as above; details: U2OS BacMam BK variants, at 30 µM
[10] = system: R275C/Slo1WT/beta2; test: as above; details: U2OS BacMam BK variants, at 30 µM
[11] = P. berghei load reduction in hepatocytes – cell-based, HepG2, luciferase luminescence, HepG2 viability, primary screen (AID 624349; in the data active = parasite load remaining mostly below about 12%, no sharp cut-off; inactive = mostly above about 10%;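 note: 100% = mean of DMSO negative control wells on the same plate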); details: P. berghei liver stage in HepG2, luciferase luminescence, concentration not given here; parasite load remaining: stronger effect = lower value; viability: measured here: HepG2 viability without parasites
[12] = signal quenchers or enhancers, Cy5 substrate/SSB – biochemical, NIH Clinical Collection, E. coli SSB, artefact control for HCV NS3 helicase inhibitor project (AID 743268; call rule not given here); details: Cy5-oligo bound E. coli SSB, fluorescence interference
[13] = system: Hepatitis C virus NS3 helicase; test: blockers of NS3h binding to DNA – biochemical, fluorescence polarization, NIH Clinical Collection, primary screen (AID 743270; call rule not given here); details: NS3 helicase binding to Cy5-dT15 DNA, stronger effect = higher value, concentration not given here
[14] = compounds distorting NS3 helicase fluorescence signal – biochemical, NIH Clinical Collection, artefact control for HCV NS3 helicase inhibitor project (AID 743272; call rule not given here;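 note: HCV NS3 helicase with a Cy5 labelled single stranded DNA probe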); details: fluorescence interference counterscreen, HCV NS3 helicase assay; stronger effect = lower value
[15] = modulation of C. elegans fzo-1 (AID 1259413; call rule not given here;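 note: fzo-1 mutant C. elegans worms in liquid wells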); details: C. elegans fzo-1 modulator screen, mean read-out; stronger effect = higher value
[16] = MELAS cybrid and Rieske KO viability enhancers – cell-based, MELAS cybrids, Rieske KO mouse fibroblasts, CellTiter-Glo, primary screen (AID 1508586;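 active = mean z-score across replicates of 1.96 or higher in either the MELAS or the Rieske mutant cell line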;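 note: z relative to plate mean and SD of compound and empty wells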); details: low glucose
[17] = target: Single-stranded DNA-binding protein (Escherichia coli (strain K12)) (UniProt P0AGE0); test: SSB-ssDNA binding inhibitors – biochemical, fluorescence polarization, NIH Clinical Collection, counter-screen for HCV NS3 helicase inhibitor project (AID 743271; in the data active = inhibition above about 28%); details: E. coli SSB-DNA binding, stronger effect = higher value, concentration not given here
[18] = EMT-state selective cytotoxicity in co-culture – imaging, PC-3E GFP, TEM4-18 mCherry, primary screen (AID 1345086;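 active = compounds killing one labelled cell type while sparing the other, by normalised counts and ratio limits, not self-fluorescent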;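 for all read-outs here: cells exposed to compound for 72 h before imaging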;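 for red/green cell ratio (normalised): normalised mesenchymal count divided by normalised epithelial count so high means epithelial killing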); details: PC-3E GFP / TEM4-18 mCherry co-culture, imaging cell counts, at 1 µM; for red/green cell ratio (normalised): actives lie on both sides, counts scaled to control wells, 1 = unselective
[19] = viability loss with induced miR-34 in A549 – imaging, A549 dox-inducible miR-34, nuclei and caspase counts, primary screen (AID 1347080;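 active = compounds whose cell count with miR-34 switched on is under 0.7 times the count with it off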); details: A549 miR-34 inducible, Hoechst nuclei count, 48 h
[20] = MELAS cybrid survival, CellTiter-Glo 48 h, stronger effect = higher value
[21] = Rieske KO mouse fibroblast survival, CellTiter-Glo 72 h
[22] = measured here: epithelial PC-3E GFP cell survival
[23] = measured here: mesenchymal TEM4-18 mCherry cell survival
[24] = stronger effect = lower value, cell number ratio, induced over uninduced
[25] = measured here: relative caspase fold change +Dox/-Dox
[26] = measured here: total cells with miR-34 induction, stronger effect = lower value
[27] = measured here: total cells without miR-34 induction

Chain of Calcium-activated potassium channel subunit alpha-1 (Homo sapiens) + Leucine-rich repeat-containing protein 26 (Homo sapiens) (Q2I0M4 whole entry, looked up, one chain of several): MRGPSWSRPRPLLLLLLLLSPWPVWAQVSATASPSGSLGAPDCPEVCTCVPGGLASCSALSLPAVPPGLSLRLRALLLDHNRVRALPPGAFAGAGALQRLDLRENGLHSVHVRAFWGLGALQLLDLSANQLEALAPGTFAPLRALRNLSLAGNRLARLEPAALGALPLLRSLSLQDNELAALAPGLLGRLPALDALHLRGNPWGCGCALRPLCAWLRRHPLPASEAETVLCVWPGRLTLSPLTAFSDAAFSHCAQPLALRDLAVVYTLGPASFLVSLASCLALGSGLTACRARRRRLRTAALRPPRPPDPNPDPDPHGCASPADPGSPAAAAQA

Cc1cc(Nc2ccc(F)cc2F)nc(SCc2c(Cl)cccc2Cl)n1
active: log fold change Tl+ flux [4] -0.123
inactive: log fold change Tl+ flux [1] -0.0282 | log fold change Tl+ flux [2] -0.0344 | log fold change Tl+ flux [3] -0.0422 | log fold change Tl+ flux [5] -0.039 | log fold change Tl+ flux [6] -0.0547 | log fold change Tl+ flux [7] -0.0316 | log fold change Tl+ flux [8] -0.000965 | log fold change Tl+ flux [9] -0.0113 | log fold change Tl+ flux [10] -0.0702

O=C(ON(C(=O)c1ccc(F)cc1)C1C2CC3CC(C2)CC1C3)c1ccc(F)cc1 (stereo unspecified)
inactive: log fold change Tl+ flux [1] 0.0231 | log fold change Tl+ flux [2] -0.0234 | log fold change Tl+ flux [3] 0.00474 | log fold change Tl+ flux [4] 0.0374 | log fold change Tl+ flux [5] 0.0901 | log fold change Tl+ flux [6] 0.0436 | log fold change Tl+ flux [7] -0.0159 | log fold change Tl+ flux [8] 0.00798 | log fold change Tl+ flux [9] 0.0539 | log fold change Tl+ flux [10] 0.0295

Cc1ccc(S(=O)(=O)NC(=O)NCc2csc3ccc(Cl)cc23)cc1
inactive: log fold change Tl+ flux [6] 0.0453
active: log fold change Tl+ flux [1] 0.252 | log fold change Tl+ flux [2] 0.65 | log fold change Tl+ flux [3] 0.241 | log fold change Tl+ flux [4] 0.366 | log fold change Tl+ flux [5] 0.14 | log fold change Tl+ flux [7] 0.48 | log fold change Tl+ flux [8] 0.193 | log fold change Tl+ flux [9] 0.329 | log fold change Tl+ flux [10] 0.116

Cc1c(C(=O)NN2CCCCC2)nn(-c2ccc(Cl)cc2Cl)c1-c1ccc(I)cc1
70.4%: viability [11]
inactive: parasite load remaining [11] 23% | fluorescence ratio [12] 0.91 | inhibition [13] 0.66% | fluorescence ratio [14] 0.92 | mean signal [15] 229 | z-score [16, 20] -0.338 | log fold change Tl+ flux [1] 0.00861 | log fold change Tl+ flux [2] -0.0372 | log fold change Tl+ flux [3] -0.0265 | log fold change Tl+ flux [4] -0.0348 | log fold change Tl+ flux [5] -0.0487 | log fold change Tl+ flux [6] 0.0781 | log fold change Tl+ flux [7] 0.0181 | log fold change Tl+ flux [8] -0.00675 | log fold change Tl+ flux [9] 0.0297 | log fold change Tl+ flux [10] 0.0305
-0.0666: z-score [16, 21]

CC(C)(S)C(N)C(=O)O (stereo unspecified)
11000 and 11700: cell count [19, 26]
0.96: normalised cell number [18, 23]
0.358: z-score [16, 21]
2.48 and 3.04: fold change [19, 25]
95.3% and 72.3% and 93.1%: viability [11]
11100 and 12600: cell count [19, 27]
1: normalised cell number [18, 22]
inactive: parasite load remaining [11] 70.2% and 91.2% and 22.9% | fluorescence ratio [12] 1.01 | inhibition [13] -10.4% | inhibition [17] -2.76% | fluorescence ratio [14] 0.98 | mean signal [15] 224 | red/green cell ratio (normalised) [18] 0.95 | fold change [19, 24] 0.987 and 0.932 | z-score [16, 20] 0.615 | log fold change Tl+ flux [1] 0.0383 | log fold change Tl+ flux [2] -0.0205 | log fold change Tl+ flux [3] -0.0259 | log fold change Tl+ flux [4] 0.0204 | log fold change Tl+ flux [5] 0.0127 | log fold change Tl+ flux [6] -0.00906 | log fold change Tl+ flux [7] 0.00628 | log fold change Tl+ flux [8] -0.0298 | log fold change Tl+ flux [9] 0.0197 | log fold change Tl+ flux [10] -0.0192

Cc1cnc(C(=O)NCCc2ccc(S(=O)(=O)NC(=O)NC3CCCCC3)cc2)cn1
inactive: fluorescence ratio [12] 1.05 | inhibition [13] -5% | inhibition [17] -2% | fluorescence ratio [14] 0.98 | mean signal [15] 228 | red/green cell ratio (normalised) [18] 1.07 | z-score [16, 20] 0.0771 and 0.00808 and -0.837 | log fold change Tl+ flux [1] -0.0483 | log fold change Tl+ flux [2] -0.0347 | log fold change Tl+ flux [3] -0.0103 | log fold change Tl+ flux [4] 0.0321 | log fold change Tl+ flux [5] -0.0267 | log fold change Tl+ flux [6] 0.0214 | log fold change Tl+ flux [7] 0.0314 | log fold change Tl+ flux [8] 0.0193 | log fold change Tl+ flux [9] 0.0322 | log fold change Tl+ flux [10] 0.0429
0.93: normalised cell number [18, 23]
0.87: normalised cell number [18, 22]
0.368 and 0.143 and -0.894: z-score [16, 21]

COc1c(N2C[C@@H]3CCCN[C@@H]3C2)c(F)cc2c(=O)c(C(=O)O)cn(C3CC3)c12
inactive: parasite load remaining [11] 52.8% | mean signal [15] 299 | red/green cell ratio (normalised) [18] 1.11 | fold change [19, 24] 0.953 | z-score [16, 20] -0.444 and -0.324 | log fold change Tl+ flux [1] 0.00312 | log fold change Tl+ flux [2] -0.0479 | log fold change Tl+ flux [3] 0.0707 | log fold change Tl+ flux [4] 0.0364 | log fold change Tl+ flux [5] 0.0216 | log fold change Tl+ flux [6] -0.02 | log fold change Tl+ flux [7] -0.0156 | log fold change Tl+ flux [8] 0.0202 | log fold change Tl+ flux [9] 0.0129 | log fold change Tl+ flux [10] 0.0157
7060: cell count [19, 26]
0.99: normalised cell number [18, 23]
7410: cell count [19, 27]
0.523 and -0.694: z-score [16, 21]
70.8%: viability [11]
0.89: normalised cell number [18, 22]
0.781: fold change [19, 25]

CN(C)CCCC1(c2ccc(F)cc2)OCc2cc(C#N)ccc21 (stereo unspecified)
-0.153 and 0.348 and -0.881: z-score [16, 21]
1.12: normalised cell number [18, 22]
1.31: normalised cell number [18, 23]
inactive: fluorescence ratio [12] 1.03 and 1.01 | inhibition [13] -5.94% and -0.45% | inhibition [17] -1.64% and 0.29% | fluorescence ratio [14] 0.99 and 1.03 | mean signal [15] 220 | red/green cell ratio (normalised) [18] 1.17 | z-score [16, 20] -0.338 and 0.623 and -0.34 | log fold change Tl+ flux [1] 0.0263 and 0.0749 | log fold change Tl+ flux [2] 0.0236 and -0.0159 | log fold change Tl+ flux [3] 0.0311 and 0.0638 | log fold change Tl+ flux [4] 0.0583 and -0.00121 | log fold change Tl+ flux [5] 0.0169 and -0.0497 | log fold change Tl+ flux [6] -0.0255 and -0.00148 | log fold change Tl+ flux [7] 0.0362 and 0.0712 | log fold change Tl+ flux [8] 0.0568 and 0.0646 | log fold change Tl+ flux [9] 0.0241 and 0.0131 | log fold change Tl+ flux [10] 0.0494 and 0.00231
